# Results filed as inconclusive are left out. Active and inactive are the calls of the source. Calls follow the shape of the dose curve; as a rule, active = well fitted cell-killing curve with a large enough effect in the repeat runs (not every such curve was filed as active); inconclusive = weak or mixed curves, or effect the other way; inactive = no such curve, though single readings can be large or run the other way.
# Test: qHTS assay to identify small molecule antagonists of the estrogen related receptor signaling pathway with the pleiotropic PPARgamma coactivator (PGC) from Tox21 10K library - cell viability counter screen (AID 1224840); also: nearly all actives have a fitted effect of over 40% in size
# Conditions: PGC/ERR reporter cells viability, CellTiter-Fluor, 17.5 h; series mostly up to 92.4 µM; viability change, negative = cytotoxic: at the top concentration
# Outline: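 Seeded PGC/ERR cells (2,000/well, 6 h, 37 C/5% CO2) get compound by pin tool; 17.5 h incubation at 37 C; CellTiter-Fluor added, 30 min, fluorescence measured.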
# % is scaled to controls: 0 for no effect and ±100 for the full control effect.
row,Structure (SMILES),"viability change, negative = cytotoxic"
1,CC1=CC[C@H](CC=O)C1(C)C,0.954% (inactive)
2,COCC(=O)Nc1c(I)c(C(=O)NCC(O)CO)c(I)c(C(=O)N(C)CC(O)CO)c1I (centres undefined),16.5% [at 42.5 µM] (inactive)
3,NS(=O)(=O)c1cc2c(cc1Cl)NC(C(Cl)Cl)NS2(=O)=O (centres undefined),17.1% [at 42.5 µM] (inactive)
4,C[Si]1(C)N[Si](C)(C)N[Si](C)(C)N1,-1.09% (inactive)
5,CCC(O)C(C)(C)C (centres undefined),-3.87% (inactive)
6,O=C(O)c1ccccc1C(=O)OCc1ccccc1,0.277% (inactive)
7,C=CCOCC(O)CCl (centres undefined),14.8% (inactive)
8,CCC1Nc2cc(Cl)c(S(N)(=O)=O)cc2S(=O)(=O)N1 (centres undefined),2.12% [at 42.5 µM] (inactive)
9,FC(F)(F)/C(=N\OCC1OCCO1)c1ccc(Cl)cc1,3.19% (inactive)
10,C1=C\CC/C=C\CC/1,2.07% (inactive)
11,CCCCCCCCCCCCC1CO1 (centres undefined),2.69% (inactive)
12,Nc1ccc(/C=C/c2ccc(N)cc2S(=O)(=O)O)c(S(=O)(=O)O)c1,2.38% [at 0.349 µM] (inactive)
13,O=S1(=O)CCCC1,4.51% (inactive)
14,CC(=O)OC(C)c1ccccc1 (centres undefined),0.628% (inactive)
15,O=C(Nc1cccc(C2=NCCN2)c1)Nc1cccc(C2=NCCN2)c1,0.87% [at 19 µM] (inactive)
16,CCOC(=O)CCCCCCCCC(=O)OCC,6% (inactive)
17,OC(CCN1CCCCC1)(c1ccccc1)c1ccccc1,1.31% [at 42.5 µM] (inactive)
18,CCCO,9.17% (inactive)
19,CC(=O)N1CCN(c2ccc(O)cc2)CC1,-2.77% [at 42.5 µM] (inactive)
20,C/C=C(\C)C(=O)OCC/C=C\CC,2.12% (inactive)
21,Cc1ccc(C(=O)C(=O)O)cc1C,0.23% [at 42.5 µM] (inactive)
22,Nc1cc(S(=O)(=O)O)ccc1S(=O)(=O)O,6.87% (inactive)
23,Nc1cc(Cl)cc(S(=O)(=O)O)c1O,0.967% (inactive)
24,CC(=O)N(CC(O)CO)c1c(I)c(C(=O)NCC(O)CO)c(I)c(C(=O)NCC(O)CO)c1I (centres undefined),13.8% [at 42.5 µM] (inactive)

# Source: PubChem BioAssay (Tox21)
